Values joined by “and” are separate entries in the source; they are usually repeats but may differ in a detail not shown here. Equal entries are not always repeated. Screen size: about 5,500 compounds; about 2,000 (36%) were called active. About 18% were inconclusive and are not listed. Rule as the data show it: active = normalized growth mostly below about 0.91 (no sharp cut-off); inconclusive = no clear call, values can overlap the other calls; inactive = mostly above about 0.92. This is one part of the list.
Experiment: chemical genetic growth profiling, strain panel (AID 1159580);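 also: tested at 20 µM; growth read once vehicle control cultures reached saturation at 30 °C; 1 = growth at the plate median or of vehicle wells; lower values mean less growth of the strain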
Settings: growth OD

Measured: normalized growth

COc1cc(Cc2cnc(N)nc2N)cc(OC)c1OC
inactive: S. cerevisiae deletion strains, locus YJR075W, strain HOC1, active compounds read low 1.01 | S. cerevisiae deletion strains, locus YKL009W, strain mrt4, active compounds read low 1.04 | S. cerevisiae deletion strains, locus YKL068W, active compounds read low 0.986 | S. cerevisiae deletion strains, locus YKL085W, strain MDH1 (second series), active compounds read low 1.03 | S. cerevisiae deletion strains, locus YKL085W, strain MDH1, active compounds read low 1.03 | S. cerevisiae deletion strains, locus YKL160W, strain elf1, active compounds read low 1.01 | S. cerevisiae deletion strains, locus YKL190W, strain CNB1, active compounds read low 1.01 | S. cerevisiae deletion strains, locus YKR001C, strain vps1, active compounds read low 0.989 | S. cerevisiae deletion strains, locus YKR026C, strain gcn3, active compounds read low 1 | S. cerevisiae deletion strains, locus YKR091W, strain srl3, active compounds read low 1.01 | S. cerevisiae deletion strains, locus YLL001W, strain dnm1, active compounds read low 0.993 | S. cerevisiae deletion strains, locus YLL026W, active compounds read low 1.01 | S. cerevisiae deletion strains, locus YLL041C, strain sdh2, active compounds read low 1.01 | S. cerevisiae deletion strains, locus YLR027C, strain aat2, active compounds read low 1.01 | S. cerevisiae deletion strains, locus YLR039C, strain RIC1, active compounds read low 1.03 | S. cerevisiae deletion strains, locus YLR058C, strain SHM2, active compounds read low 1 | S. cerevisiae deletion strains, locus YLR102C, strain apc9, active compounds read low 0.994 | S. cerevisiae deletion strains, locus YLR113W, strain HOG1, active compounds read low 0.994 | S. cerevisiae deletion strains, locus YLR221C, strain rsa3, active compounds read low 0.998 | S. cerevisiae deletion strains, locus YLR258W, strain gsy2, active compounds read low 1.02 | S. cerevisiae deletion strains, locus YLR262C, strain YPT6 (second series), active compounds read low 1.01 | S. cerevisiae deletion strains, locus YLR262C, strain YPT6, active compounds read low 1.03 | S. cerevisiae deletion strains, locus YLR268W, strain sec22, active compounds read low 0.978 | S. cerevisiae deletion strains, locus YLR320W, strain mms22, active compounds read low 1.02 | S. cerevisiae deletion strains, locus YLR330W, strain CHS5, active compounds read low 1 | S. cerevisiae deletion strains, locus YLR342W, strain FKS1 (second series), active compounds read low 0.992 | S. cerevisiae deletion strains, locus YLR342W, strain FKS1, active compounds read low 1 | S. cerevisiae deletion strains, locus YLR357W, strain rsc2, active compounds read low 0.998 | S. cerevisiae deletion strains, locus YLR370C, strain arc18, active compounds read low 1.01 | S. cerevisiae deletion strains, locus YLR371W, strain rom2, active compounds read low 0.991 | S. cerevisiae deletion strains, locus YLR384C, strain iki3, active compounds read low 1.02 | S. cerevisiae deletion strains, locus YLR418C, strain cdc73, active compounds read low 0.961 | S. cerevisiae deletion strains, locus YML016C, strain PPZ1, active compounds read low 0.994 | S. cerevisiae deletion strains, locus YML032C, strain rad52, active compounds read low 0.981 | S. cerevisiae deletion strains, locus YML120C, strain ndi1, active compounds read low 1.02 | S. cerevisiae deletion strains, locus YML124C, strain tub3, active compounds read low 0.991 | S. cerevisiae deletion strains, locus YMR058W, strain fet3, active compounds read low 1 | S. cerevisiae deletion strains, locus YMR078C, strain ctf18, active compounds read low 0.987 | S. cerevisiae deletion strains, locus YMR125W, strain sto1, active compounds read low 1.04 | S. cerevisiae deletion strains, locus YMR129W, active compounds read low 1.01 | S. cerevisiae deletion strains, locus YMR205C, strain PFK2, active compounds read low 1.03 | S. cerevisiae deletion strains, locus YMR223W, strain ubp8, active compounds read low 1.01 | S. cerevisiae deletion strains, locus YMR231W, strain pep5, active compounds read low 1.02 | S. cerevisiae deletion strains, locus YMR263W, strain SAP30, active compounds read low 1 | S. cerevisiae deletion strains, locus YMR307W, strain GAS1, active compounds read low 1.03 and 1 | S. cerevisiae deletion strains, locus YNL067W, strain RPL9B, active compounds read low 1 | S. cerevisiae deletion strains, locus YNL071W, strain lat1, active compounds read low 1.01 | S. cerevisiae deletion strains, locus YNL128W, strain TEP1, active compounds read low 0.998 | S. cerevisiae deletion strains, locus YNL153C, strain GIM3, active compounds read low 0.991 | S. cerevisiae deletion strains, locus YNL175C, strain NOP13, active compounds read low 0.937 | S. cerevisiae deletion strains, locus YNL183C, strain NPR1, active compounds read low 0.934 | S. cerevisiae deletion strains, locus YNL197C, strain WHI3, active compounds read low 0.956 | S. cerevisiae deletion strains, locus YNL209W, strain ssb2, active compounds read low 1.01 | S. cerevisiae deletion strains, locus YNL224C, strain SQS1, active compounds read low 0.981 | S. cerevisiae deletion strains, locus YNL233W, strain BNI4, active compounds read low 1.01 | S. cerevisiae deletion strains, locus YNL248C, strain rpa49, active compounds read low 1.02 | S. cerevisiae deletion strains, locus YNL250W, strain rad50, active compounds read low 0.988 | S. cerevisiae deletion strains, locus YNL271C, strain bni1, active compounds read low 0.985 | S. cerevisiae deletion strains, locus YNL298W, strain CLA4, active compounds read low 0.985 | S. cerevisiae deletion strains, locus YNL307C, strain MCK1, active compounds read low 0.994 | S. cerevisiae deletion strains, locus YNL322C, strain KRE1 (second series), active compounds read low 1.03 | S. cerevisiae deletion strains, locus YNL322C, strain KRE1, active compounds read low 1 and 0.976 | S. cerevisiae deletion strains, locus YNR049C, strain mso1, active compounds read low 1.01 | S. cerevisiae deletion strains, locus YNR052C, strain pop2, active compounds read low 0.986 | S. cerevisiae deletion strains, locus YOL006C, strain TOP1, active compounds read low 0.954 | S. cerevisiae deletion strains, locus YOL012C, strain htz1 0.78 | S. cerevisiae deletion strains, locus YOL147C, strain pex11, active compounds read low 0.996 | S. cerevisiae deletion strains, locus YOR001W, strain rrp6, active compounds read low 1.01 | S. cerevisiae deletion strains, locus YOR061W, strain CKA2, active compounds read low 1 | S. cerevisiae deletion strains, locus YOR069W, strain VPS5, active compounds read low 0.993 | S. cerevisiae deletion strains, locus YOR070C, strain gyp1, active compounds read low 1.01 | S. cerevisiae deletion strains, locus YOR080W, strain dia2, active compounds read low 1.03 | S. cerevisiae deletion strains, locus YOR083W, strain WHI5 (second series), active compounds read low 0.975 | S. cerevisiae deletion strains, locus YOR083W, strain WHI5, active compounds read low 0.999 | S. cerevisiae deletion strains, locus YOR106W, strain vam3, active compounds read low 1.01 | S. cerevisiae deletion strains, locus YOR136W, strain idh2, active compounds read low 0.992 | S. cerevisiae deletion strains, locus YOR144C, strain elg1, active compounds read low 0.989 | S. cerevisiae deletion strains, locus YOR184W, strain ser1, active compounds read low 0.991 | S. cerevisiae deletion strains, locus YOR231W, strain MKK1, active compounds read low 0.993 | S. cerevisiae deletion strains, locus YOR265W, strain rbl2, active compounds read low 1.01 | S. cerevisiae deletion strains, locus YOR270C, strain vph1, active compounds read low 1 | S. cerevisiae deletion strains, locus YOR290C, strain snf2, active compounds read low 1.03 | S. cerevisiae deletion strains, locus YOR316C, strain cot1, active compounds read low 0.994 | S. cerevisiae deletion strains, locus YPL051W, strain arl3, active compounds read low 1 | S. cerevisiae deletion strains, locus YPL055C, strain LGE1, active compounds read low 1.05 and 1.01 | S. cerevisiae deletion strains, locus YPL078C, strain atp4, active compounds read low 1.01 | S. cerevisiae deletion strains, locus YPL106C, strain sse1, active compounds read low 1.04 | S. cerevisiae deletion strains, locus YPL240C, strain hsp82, active compounds read low 1.01 | S. cerevisiae deletion strains, locus YPL241C, strain CIN2, active compounds read low 1 | S. cerevisiae deletion strains, locus YPL256C, strain CLN2, active compounds read low 0.982 | S. cerevisiae deletion strains, locus YPR119W, strain clb2, active compounds read low 0.986 | S. cerevisiae deletion strains, locus YPR141C, strain kar3, active compounds read low 0.987 | S. cerevisiae deletion strains, locus YPR163C, strain tif3, active compounds read low 0.988 | S. cerevisiae deletion strains, locus YPR167C, strain met16, active compounds read low 0.985 | S. cerevisiae deletion strains, strain wtn01, active compounds read low 0.977 | S. cerevisiae strains, strain wild type, active compounds read low 1.01
